# Test results taken from PubChem BioAssay (NCI).
# About 83,000 compounds went through this panel and 20% of them were active in at least one assay; those are over-represented in the sample as a whole.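 Percent growth is the endpoint: 0 to 100 indicates growth inhibition (40 means 60% inhibition), 0 means no net growth, and negative values indicate cell death.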 Values without a mark were called inactive. Activity calls are given as the source filed them.
# Tested on: SNB-19 CNS
# Assay: NCI-60 one-dose screen, 48 h (100 = growth as untreated, 0 = no growth, -100 = all killed)
# Details: 10 µM
# Procedure: Growth inhibition of the SNB-19 human tumor cell line is measured as a screen for anti-cancer activity. Cells are grown in 96 well plates and exposed to the test compound for 48 hours. Compounds are tested at a single concentration, which is 10^-5 M for most compounds. The reported endpoint is percent growth (GI% or GIPRCNT), where numbers from 0 - 100% represent growth inhibition, and numbers from -100% - 0 represent cell death. For example, a value of 40 represents 60% growth inhibition. A value of 0 means no net growth occurred over the course of the experiment. A value of -40 indicates 40% of cells at the beginning of the experiment died by the end of the experiment. A value of -100 means all cells are dead at the end of the experiment.
# NCI-60 Human Tumor Cell Lines Screen was performed using the standard one-dose NCI protocol, which is described in more detail at https://dtp.cancer.gov/discovery_development/nci-60/default.htm.
# Compounds with GIPRCNT values below 10 were considered active. Activity score was based on GIPRCNT using the following formula: […]
# Score is 0 for GIPRCNT values of 100 or above, 50 for GIPRCNT values of 0, and 100 for GIPRCNT values of -100.
row,Compound,growth
1,Cc1cc(N=C2NC(=O)S/C2=C\c2ccc(F)cc2)n[nH]1,27.4%
2,COc1ccc(C2c3sc4ccc(C)cc4c3Oc3nc(N)nc(N)c32)cc1 (stereo not given),84.5%
3,COc1ccc(-n2c(SCC(=O)NNS(=O)(=O)c3ccccc3)nc3ccc(Cl)cc3c2=O)cc1,98.6%
4,Cn1cc(-c2nc(N)nnc2-c2c[nH]c3ccccc23)c2cc(Br)cnc21,44.9%
5,COc1cc(C2CC(c3ccccc3)=Nc3c(N)nc(N)nc3N2)ccc1Oc1nc(NCCO)nc(N2CCOCC2)n1 (stereo not given),89.8%
6,O=C(CC(=O)Nc1ccc(Oc2ncnc3scc(Nc4n[nH]c(=S)s4)c23)cc1)Nc1ccc(Cl)cc1,87.7%
7,C#C[C@]1(O)CC[C@H]2[C@@H]3CC=C4c5sc(Nc6ccc(N(C)C)cc6)nc5CC[C@]4(C)[C@H]3CC[C@@]21C,18.1%
8,O=C(Nc1ccc(OCc2ccc(F)cc2)cc1)Nc1ccc(Cl)c(C(F)(F)F)c1,18.3%
9,O=C(CN1CCN(c2ncnc3c2cnn3-c2ccccc2)CC1)Nc1ccc(Br)cc1,69.3%
10,O=C(CN1CCN(c2ncnc3c2cnn3-c2ccccc2)CC1)Nc1ccc(Cl)cc1,66.5%
11,COc1ccc(C(=O)COc2ccc(NC(=O)Nc3ccc(Cl)c(C(F)(F)F)c3)cc2)cc1,21.9%
12,O=C(Nc1ccc(OCC(=O)c2ccc(Cl)cc2)cc1)Nc1ccc(Cl)c(C(F)(F)F)c1,21.3%
13,COc1cc(Nc2nc(O)c(/C=C3\C=Nc4ccccc43)s2)cc(OC)c1OC,-39.4% (active)
14,O=[N+]([O-])c1cccc(-c2nnc3c(/C=C/c4ccccc4O)nc4ccccc4n23)c1,87%
15,Cn1cc(-c2cc3nc(-c4c[nH]c5ccccc45)cc(N)n3n2)c2cc(Cl)ccc21,-78.2% (active)
16,Cn1cc(/C=C(/SS/C(=C/c2cn(C)c3cccc(C(=O)O)c23)C(=O)O)C(=O)O)c2c(C(=O)O)cccc21,102%
17,Cc1cc(N=C2NC(=O)/C(=C/c3cc(C(C)(C)C)c(O)c(C(C)(C)C)c3)S2)n[nH]1,21.1%
18,COc1cc2oc(-c3cccc(C(=O)Nc4ccc(Cl)cc4)c3)cc(=O)c2c(OCCN)c1OC,-78.7% (active)
19,COc1cc2oc(-c3cccc(C(=O)Nc4ccc(Cl)cc4)c3)cc(=O)c2c(OCCNC(=O)[C@@H](N)CO)c1OC,25%
20,C#C[C@]1(O)CC[C@H]2[C@@H]3CC=C4c5sc(Nc6cc(C)cc(C)n6)nc5CC[C@]4(C)[C@H]3CC[C@@]21C,-39.1% (active)

row,Compound,growth
1,COc1ccc(C2c3sc4ccc(C)cc4c3Oc3nc[nH]c(=O)c32)cc1 (stereo not given),75.3%
2,CC1[C@H]2[C@H](C[C@H]3[C@@H]4CC=C5c6sc(Nc7cccc(Cl)n7)nc6CC[C@]5(C)[C@H]4CC[C@@]32C)O[C@]12CC[C@@H](C)CO2 (stereo not given in full),96.6%
3,C#C[C@]1(O)CC[C@H]2[C@@H]3CC=C4c5sc(Nc6ccc(C(F)(F)F)cn6)nc5CC[C@]4(C)[C@H]3CC[C@@]21C,8.33% (active)
4,COc1ccc(C(=O)COc2ccc(NC(=O)Nc3ccccc3)cc2)cc1,93.3%
5,Fc1ccc(-c2csc(Nc3cccc(Nc4nc(-c5ccc(F)cc5)cs4)c3)n2)cc1,70.2%
6,O=C1S/C(=C\c2ccc([N+](=O)[O-])cc2)C(=O)N1CCN1CCCCC1,98.6%
7,O=C(c1ccc(Cl)cc1)C(c1c[nH]c2ccccc12)c1c[nH]c2ccccc12,22.4%
8,CCn1c(SCC(=O)Nc2ccc(-c3nc4ccccc4[nH]3)cc2)nc2ccccc2c1=O,-63.5% (active)
9,O=C(c1ccc(F)cc1)C(c1c[nH]c2ccccc12)c1c[nH]c2ccccc12,92.6%
10,CC1(C)CC(=O)C2=C(C1)N(Cc1ccc(C(=O)O)cc1)C1=C(C(=O)CC(C)(C)C1)C2c1ccc(Cl)cc1,112%
11,O=C(CC(=O)Nc1ccc(Oc2ncnc3scc(Nc4n[nH]c(=S)s4)c23)cc1)Nc1ccc(Br)cc1,99.9%
12,COc1cccc(C(=O)CSc2nc(-c3ccc(OCc4ccccc4)c(OC)c3)c(C#N)c(=O)[nH]2)c1,70.7%
13,CCOc1ccc(/C=N/NC(=O)Cn2nc(Cc3ccc(OC)cc3)c3onc(C)c3c2=O)cc1,29%
14,Cn1cc(-c2cc(N)n3nc(-c4cn(C)c5ccccc45)cc3n2)c2cc(F)ccc21,-6.35% (active)
15,CCOC(=O)c1ccc(NC(=O)CSC(CC(=O)c2sc(Nc3ccccn3)nc2C)c2ccccc2F)cc1 (stereo not given),21.1%
16,O=C1NC(=S)S/C1=C\c1cn(-c2ccccc2)nc1-c1ccc([N+](=O)[O-])cc1,18.7%
17,Cc1ccc2c(c1)C(=O)/C(=C/c1ccc([N+](=O)[O-])cc1)S2,92.4%
18,COc1cc(-c2nc3ccc(C)cc3[nH]2)ccc1OCc1nnc(-c2ccccc2Br)o1,73.9%
19,O=C1NC2C=CC=CC2/C1=C1/SC(=S)N(C2CC(=O)N(c3ccc(Br)cc3)C2=O)C1=O (stereo not given),93.9%
20,Cc1ccc2c(c1)C(=O)/C(=C/c1c[nH]c3ccccc13)S2,27.3%
